# Source: PubChem BioAssay (Broad Institute)
# LGR2 inh: inhibitors of bursicon-induced LGR2 CRE-luciferase signal, primary screen, cell-based, HEK293, CRE-luciferase reporter, bursicon stimulation; 380,000 compounds, 0.35% hits; AID 720647, 2013; bursicon-stimulated, 4 h; inhibition, % at 9.99 µM; Drosophila bursicon receptor LGR2 (rickets);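 active = drop in luminescence signal, shown as inhibition above about 50% in the replicate tests, limit read from the data, passing the limit was not always enough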;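 also: agonist challenge used bursicon conditioned medium at about half maximal strength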
# EWS-Fli inh: EWS/Fli-driven NR0B1 reporter inhibitors, primary screen, A673 cells, NR0B1 luciferase, luminescence, MLPCN library. inhibition, % at 12.6 µM. viability-normalised. 350,000 compounds, 0.67% hits. AID 651661, 2012;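 active = mean inhibition of at least 50% after viability correction, with every replicate also passing that limit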;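 also: firefly luciferase signal divided by Alamar Blue viability fluorescence both relative to DMSO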
# PGC1a acetyl inh: inhibitors of PGC1a acetylation signal, primary screen, cell-based, U2OS, AlphaScreen, inhibitor mode | 350,000 compounds, 0.17% hits | AlphaScreen anti-acetyl-lysine; with virally co-expressed GCN5 acetyltransferase | AID 651687, 2012 | inhibition, % at 15.6 µM;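 active = every replicate shows inhibition of at least 40%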;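 also: 0% = neutral control wells and 100% = positive control wells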
# LMP1 NFkB inh: EBV LMP1-driven NF-kappaB luciferase reporter inhibitors, primary screen, cell-based, luminescence, single point; LMP1-induced NF-kappaB luciferase reporter cells; 350,000 compounds, 0.69% hits; AID 504558, 2011; inhibition, % at 12.5 µM; in the data active = inhibition above about 41%;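 also: 0% = neutral control wells and 100% = reference inhibitor control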
# TRPM1 prom inh: inhibitors of MITF-dependent TRPM1 promoter reporter, primary screen, cell-based, SK-MEL-5, single point, luciferase; 330,000 compounds, 0.83% hits; SK-MEL-5 TRPM1 promoter luciferase, 24 h; inhibition, % at 12.5 µM;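 active = mean inhibition across replicates of 60% or more, whatever share of single replicates reaches that level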
# PAX8 inh HTS: inhibitors of PAX8-driven TPO luciferase reporter, primary screen, RMG-I cells, single concentration; SteadyGlo, 24 h; inhibition, % at 12.6 µM; 360,000 compounds, 1.2% hits;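 active = mean replicate inhibition at least 60% with every replicate also reaching 60%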;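 also: luciferase light reporting Pax8 driven TPO promoter activity; plate controls were median of neutral control wells for no effect and mitoxantrone controls for full effect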
# Starred values were filed as active, the others as inactive; ? = inconclusive; nt = no result shown. Sampled rows, rich in hits. Any-hit rate of the full collection: about 2.2%.
SMILES,LGR2 inh,EWS-Fli inh,PGC1a acetyl inh,LMP1 NFkB inh,TRPM1 prom inh,PAX8 inh HTS
COc1ccc(CC2=CC(=O)c3ccccc3C2=O)cc1,-8,69*,-128,7,8,18
C[C@H](NC(=O)C[C@H]1C=C[C@@H](NC(=O)Cc2ccccn2)[C@H](CO)O1)c1ccccc1,10,nt,4,nt,nt,nt
Cc1ccc(-c2cnc3c(c2)C(=O)N([C@@H](C)CO)C[C@@H](C)[C@@H](CN(C)C)O3)cc1,6,-10,3,nt,nt,nt
O=C(N/N=C\c1c(O)ccc2ccccc12)c1ccc(S(=O)(=O)N2CCCCC2)cc1,26,nt,nt,68*,76*,19
C[C@@H]1CCCCO[C@@H](CN(C)Cc2ccc(Cl)c(Cl)c2)[C@H](C)CN([C@@H](C)CO)C(=O)c2cc(NS(=O)(=O)c3ccccc3)ccc2O1,10,10,-20,nt,nt,95*
CC1(Cc2ccc(Cl)cc2)C(=O)Nc2ccc(-c3cccnc3)cc21 (centres undefined),19,-5,46*,nt,nt,-25
C[C@@H]1CN([C@@H](C)CO)C(=O)c2cccc(NS(=O)(=O)c3ccc(F)cc3)c2O[C@H]1CN(C)Cc1ccc(-c2ccccc2)cc1,-4,38,7,nt,nt,78*
O=C(CCCN1C(=O)/C(=C/c2ccccc2Cl)SC1=S)Nc1cccnc1,10,nt,nt,58*,5,81*
Nc1ccc2nc(-c3cccc(-c4nc5ccc(N)cc5[nH]4)c3)[nH]c2c1,1,0,nt,-2,14,-4
Fc1ccc(/C=C2\CCCC3=C2Nc2ncnn2C3c2ccc(F)cc2)cc1 (centres undefined),nt,nt,-51,1,88*,nt
CC1CCC(C(C)C)C(OC(=O)Cn2c(-c3ccc(F)cc3)[n+](C)c3ccccc32)C1 (centres undefined),?,13,nt,15,80*,94*
C/C(=N\NC(=O)c1ccncc1)c1cccs1,-3,-13,nt,-1,-12,-50
O=C(N/N=C/c1cc(Cl)ccc1O)C(=O)Nc1ccccc1OC(F)(F)C(F)F,24,-9,nt,17,65*,70*
C[C@H]1CN([C@@H](C)CO)S(=O)(=O)c2ccc(/C=C/c3ccccc3)cc2O[C@@H]1CN(C)C(=O)Nc1cccc(F)c1,-10,21,-23,nt,nt,62*
Cc1ccccc1S(=O)(=O)N1[C@H](C#N)[C@@H](c2ccc(C#CC3CCCC3)cc2)[C@@H]1CO,-7,-2,-9,nt,nt,nt
COc1cc2c(c(OC)c1OC)-c1ccc(OC)c(=O)cc1C(NC(=O)c1ccccc1)CC2 (centres undefined),-18,?,13,3,33,70*
Cc1ccc(C)c(S(=O)(=O)N2CCN(CC(=O)N3CCc4ccccc4C3)CC2)c1,9,nt,-4,57*,1,nt
O=C(Nc1ccccc1)c1cn2ccccc2n1,?,30,-2,42*,2,-17
COc1ccc(NC(=O)Nc2ccc3c(c2)CC(=O)N([C@@H](C)CO)C[C@H](C)[C@H](CN(C)C(=O)NC(C)C)O3)cc1,2,-8,11,nt,nt,-17
Cc1ccc(Nc2nc(-c3c(C)nc4ncccn34)cs2)cc1,nt,nt,-80,9,14,nt
Cc1sc2nc(SCC(=O)OC(C)C)n(C)c(=O)c2c1C,nt,nt,2,47*,6,8
C[C@@H]1CCCCO[C@H](CN(C)Cc2ccc(Cl)c(Cl)c2)[C@@H](C)CN([C@H](C)CO)C(=O)c2cc(NS(=O)(=O)c3ccccc3)ccc2O1,1,0,7,nt,nt,-25
CO[C@@H]1CN(C)C(=O)c2ccc(NC(=O)CC(F)(F)F)cc2OC[C@@H](C)N(CC2CC2)C[C@@H]1C,12,8,1,nt,nt,-10
CC(C)NC(=O)Nc1ccc2c(c1)C(=O)N([C@@H](C)CO)C[C@H](C)[C@@H](CN(C)S(=O)(=O)c1ccccc1)OCCCC[C@H](C)O2,-5,3,10,nt,nt,11
CC1CC(C)(C)Nc2ccc(N=O)cc21 (centres undefined),2,37,nt,21,61*,60
SMILES,LGR2 inh,EWS-Fli inh,PGC1a acetyl inh,LMP1 NFkB inh,TRPM1 prom inh,PAX8 inh HTS
CN(C)c1nc(N)c([N+](=O)[O-])c(NCc2ccccc2)n1,-7,-5,nt,-44,-5,68*
CC(C)NC(=S)N=Nc1c(O)[nH]c2ccc(C(C)C)cc12,-5,30,48*,10,18,16
COc1ccc(NC(=O)N(C)C[C@@H]2OCc3ccccc3-c3c(n(C)c4ccccc34)C(=O)N([C@@H](C)CO)C[C@@H]2C)c(OC)c1,5,-9,-3,nt,nt,15
O=C(C[C@H]1CC[C@@H](NS(=O)(=O)c2ccc(F)cc2)[C@@H](CO)O1)NCCN1CCCCC1,7,5,-3,nt,nt,2
Nc1ccc2ccc(O)cc2c1,-35,-11,-3,-1,17,-8
O=c1c2ccccc2nc2c3ccccc3c(NCCN3CCOCC3)nn12,nt,nt,nt,nt,nt,21
C[C@H](CO)N1C[C@H](C)[C@@H](CN(C)Cc2ccc(-c3ccccc3)cc2)Oc2c(NS(=O)(=O)c3ccc(F)cc3)cccc2C1=O,13,-3,20,6,-7,-7
CCOC(=O)C1=C(CCl)NC(=O)NC1c1ccc2c(c1)OCO2 (centres undefined),9,21,nt,-6,69*,6
O=C(NCCc1ccc(Cl)cc1)c1ccc2c(c1)OCCO2,58*,-6,nt,6,-49,-105
Cc1ccccc1S(=O)(=O)N1[C@@H]2CNC[C@H]1C2c1ccc(-c2ccncc2)cc1 (some centres undefined),16,8,0,nt,nt,6
CN(C)CCCNC(=O)C[C@H]1CC[C@H](NS(=O)(=O)c2ccc(F)cc2)[C@@H](CO)O1,-9,-1,3,nt,nt,-7
